Assay [1] is described as follows: qHTS assay to identify small molecule agonists of the constitutive androstane receptor (CAR) signaling pathway - cell viability counter screen (AID 1224836). Note: nearly all actives have a fitted effect of over 45% in size. Note: potency is the fitted concentration of half-maximal effect. The procedure, abridged: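 Using CellTiter-Fluor, viability of HepG2 cells harbouring hCAR and CYP2B6-2.2kb was measured following 23 h incubation with a 15-concentration compound series plus PK11195 (0.75 uM final).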
(In general: qHTS replaces the single test concentration by a dilution series.)

The nature of assay [2]: qHTS assay to identify small molecule antagonists of the constitutive androstane receptor (CAR) signaling pathway - cell viability counter screen (AID 1224837). Note: nearly all actives have a fitted effect of over 45% in size. Note: potency is the fitted concentration of half-maximal effect. In a few lines: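 Multiplexed cytotoxicity read-out for the CAR antagonist screen: double-stable HepG2-CYP2B6-hCAR cells co-treated with 50 nM CITCO (final) and compound over 15 concentrations, incubated 23 hr, then assessed by CellTiter-Fluor fluorescence.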

Assay [3] addresses Nuclear receptor subfamily 1 group I member 3 (Homo sapiens) (UniProt Q14994). In words: qHTS assay to identify small molecule antagonists of the constitutive androstane receptor (CAR) signaling pathway (AID 1224838). Note: nearly all actives have a fitted effect of over 40% in size. Note: potency is the fitted concentration of half-maximal effect. In a few lines:
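Compounds were titrated across 15 concentrations onto HepG2 cells double-stably expressing hCAR and a CYP2B6-2.2kb reporter, together with 50 nM CITCO (final). After 24 h at 37 C, luciferase activity was measured by luminescence.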

For assay [4] the target is unchanged. In words: qHTS assay to identify small molecule agonists of the constitutive androstane receptor (CAR) signaling pathway (AID 1224839).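 Note: HepG2 cells stably carrying human CAR and a CYP2B6 luciferase reporter; % is set by controls: 0 for no effect and ±100 for the full control effect; nearly all actives have a fitted effect of over 15% in size.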 The procedure, abridged:
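Double-stable HepG2 cells (hCAR, CYP2B6-2.2kb) seeded 4 h before compound addition. Exposure 24 h with 0.75 uM PK11195 final. Luciferase detected by ONE-Glo.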

Assay [5] is described as follows: qHTS assay to identify small molecule antagonists of the estrogen related receptor signaling pathway with the pleiotropic PPARgamma coactivator (PGC) from Tox21 10K library - cell viability counter screen (AID 1224840; active = well fitted cell-killing curve with a large enough effect in the repeat runs, not every such curve was filed as active; note: nearly all actives have a fitted effect of over 40% in size; note: potency is the fitted concentration of half-maximal effect). In a few lines: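 Step one, plate 2,000 PGC/ERR cells per well; step two, incubate 6 h at 37 C/5% CO2; step three, pin-transfer compounds; step four, incubate 17.5 h; step five, add CellTiter-Fluor and read fluorescence after 30 min.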

Assay [6] in a line: qHTS assay to identify small molecule agonists of the hypoxia (HIF-1) signaling pathway - cell viability counter screen (AID 1224844; calls by dose curve; note: nearly all actives have a fitted effect of over 50% in size; note: potency is the fitted concentration of half-maximal effect). The procedure, abridged:
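Tox21 10K compounds were added to HRE-bla ME-180 cells (0.5% dialyzed FBS) and incubated 17 hrs at 37C; ATP-based CellTiter-Glo luminescence then reported cell viability in the same wells.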

A short description of assay [7]: qHTS RealTime-Glo MT Cell Viability Assay in HepG2 cells - 24 hour (AID 1224867). Note: nearly all actives have a fitted effect of over 50% in size. Note: potency is the fitted concentration of half-maximal effect. In a few lines: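 Luminescence read-out: viable HepG2 cells reduce a prosubstrate to a NanoLuc substrate, giving a signal proportional to live cell number. Reads taken at 0, 8, 16, 24, 32 and 40 h of compound exposure at 37 C.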
Assay [8] is described as follows: A CellTox Green Cytotoxicity Assay to monitor cytotoxicity in HEK293 cells - 0 hour (AID 1224869). Note: % is set by controls: 0 for no effect and ±100 for the full control effect; nearly all actives have a fitted effect of over 50% in size. The procedure, abridged:
(§1)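 Cytotoxicity was tracked continuously in HEK293 cells by a DNA-binding dye excluded from viable cells. Compounds were transferred in DMSO 5 h after seeding; fluorescence was recorded at intervals up to 40 h.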

Assay [9] in a line: A CellTox Green Cytotoxicity Assay to monitor cytotoxicity in HEK293 cells - 40 hour (AID 1224871). Note: nearly all actives have a fitted effect of over 45% in size. Note: potency is the fitted concentration of half-maximal effect. In a few lines:
as §1

Assay [10] in a line: qHTS RealTime-Glo MT Cell Viability Assay in HEK293 cells - 16 hour (AID 1224872). Note: nearly all actives have a fitted effect of over 50% in size. Note: potency is the fitted concentration of half-maximal effect. In a few lines: (§2)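 Nonlytic real-time viability readout: viable cells convert prosubstrate to NanoLuc substrate, giving luminescence proportional to live cell number. HEK293, 600 cells/well, compound added after 5 h, continuous culture at 37 C.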
Assay [11] deals with Thyrotropin receptor (Homo sapiens) (UniProt P16473). Put plainly: qHTS assay to identify small molecule agonists of the thyroid stimulating hormone receptor (TSHR) signaling pathway (AID 1224843; calls by dose curve; note: % is set by controls: 0 for no effect and ±100 for the full control effect; nearly all actives have a fitted effect of over 45% in size). In a few lines: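 HEK293 cells stably bearing the thyrotropin receptor were plated at 800 cells/well and challenged with compound (30 min, RT). Accumulated cAMP was quantified via cAMP-d2 competing for cryptate-tagged antibody.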

Assay [12] can be described thus: qHTS assay to identify small molecule agonists of H2AX (AID 1224845; active = well fitted activation curve with a large enough effect in the signal ratio in the repeat runs, not every such curve was filed as active; the % refers to the signal ratio; note: % is set by controls: 0 for no effect and ±100 for the full control effect). In a few lines: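 Phospho-H2AX Ser139 measured by HTRF (ex 320 nm; em 665 and 620 nm) after 24 hr antibody incubation. Compounds, 15 concentrations, 0.76% DMSO, were applied to CHO-K1 cells for 3hr at 37C before lysis.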
Assay [13] is described as follows: qHTS assay to identify small molecule agonists of the hypoxia (HIF-1) signaling pathway (AID 1224846; active = well fitted activation curve with a large enough effect in the signal ratio in the repeat runs, not every such curve was filed as active; the % refers to the signal ratio; note: % is set by controls: 0 for no effect and ±100 for the full control effect). The procedure, abridged: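 Steps: seed ME-180 HRE-bla cells (2,000/well, 0.5% dialyzed FBS); incubate 5 hrs at 37C; pin-transfer compounds or DMSO; incubate 17 hrs; add LiveBLAzer B/G substrate CCF4-AM; measure reporter activation by FRET.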
A short description of assay [14]: qHTS assay to identify small molecule agonists of H2AX - cell viability counter screen (AID 1224847; calls by dose curve; note: nearly all actives have a fitted effect of over 30% in size; note: potency is the fitted concentration of half-maximal effect). In a few lines:
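Quantitative HTS viability measurement: CHO-K1 wild-type cells in serum (10% FBS) medium, short 3 hr drug exposure at 37C with 0.76% DMSO, CellTiter-Glo luminescent detection.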

Assay [15] can be described thus: qHTS RealTime-Glo MT Cell Viability Assay in HEK293 cells - 32 hour (AID 1224868). Note: nearly all actives have a fitted effect of over 50% in size. Note: potency is the fitted concentration of half-maximal effect. In a few lines: as §2
Assay [16] is described as follows: qHTS RealTime-Glo MT Cell Viability Assay in HepG2 cells - 40 hour (AID 1224870). Note: nearly all actives have a fitted effect of over 50% in size. Note: potency is the fitted concentration of half-maximal effect. In a few lines:
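Real-time viability: cells seeded at 600 per well together with NanoLuc and cell-permeant prosubstrate, compounds added after 5 h incubation. Luminescence tracked at 0, 8, 16, 24, 32 and 40 h of exposure.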

Assay [17] can be described thus: qHTS assay to identify small molecule agonists of the estrogen related receptor signaling pathway with the pleiotropic PPARgamma coactivator (PGC) from Tox21 10K library (AID 1224842). Note: % is set by controls: 0 for no effect and ±100 for the full control effect; nearly all actives have a fitted effect of over 15% in size. The procedure, abridged: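 Luminescence from One-Glo (30 min, room temperature) measured after PGC/ERR cells had 18 h at 37 C with pinned compound (23 nL in DMSO). Cells had been seeded at 2,000 per well and pre-incubated 6 h.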

Assay [18] is described as follows: qHTS assay to identify small molecule antagonists of the estrogen related receptor (ERR) signaling pathway from Tox21 library (AID 1224848). In a few lines:
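Reading was by luminescence 30 min after ONE-Glo addition. Before that, ERR cells at 2,000 per well had rested 6 h at 37 C/5% CO2 and then received pin-tooled compounds in DMSO for 18 h at 37 C.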

Assay [19] in a line: qHTS assay to identify small molecule agonists of the estrogen related receptor (ERR) signaling pathway from Tox21 library (AID 1224849; calls by dose curve; note: % is set by controls: 0 for no effect and ±100 for the full control effect; nearly all actives have a fitted effect of over 15% in size). As to conditions: ERR reporter cell line, ONE-Glo luciferase, 18 h; at 92.4 µM (top of the series) unless noted. The procedure, abridged: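 Agonist signal is luciferase luminescence from an ERR reporter cell line treated 18 h at 37 C with DMSO-dissolved compounds, read 30 min after ONE-Glo addition at room temperature.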

Potency and activity change, positive = activation data for seven molecules are collected here from PubChem BioAssay (Tox21).

Values without a mark were called inactive. Inconclusive results are not listed. Calls of active or inactive are those of the source. Unless noted, calls come from the whole dose curve; as a rule, active = well fitted curve in the direction sought with a large enough effect in the repeat runs; inconclusive = weak or mixed curves; inactive = no such curve, though single readings can be large; an effect the other way counts as inactive or inconclusive.

Nuclear receptor subfamily 1 group I member 3 (Homo sapiens), sequence (Q14994 whole entry, looked up): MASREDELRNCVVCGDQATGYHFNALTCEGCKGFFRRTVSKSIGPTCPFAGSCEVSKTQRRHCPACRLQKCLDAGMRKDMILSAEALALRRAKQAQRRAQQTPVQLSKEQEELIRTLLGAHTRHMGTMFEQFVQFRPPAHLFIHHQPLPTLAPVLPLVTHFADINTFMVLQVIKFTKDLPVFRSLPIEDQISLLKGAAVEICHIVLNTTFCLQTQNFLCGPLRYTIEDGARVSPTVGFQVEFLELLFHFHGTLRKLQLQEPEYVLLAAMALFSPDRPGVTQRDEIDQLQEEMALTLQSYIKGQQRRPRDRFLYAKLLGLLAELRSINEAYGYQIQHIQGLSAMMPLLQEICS
Thyrotropin receptor (Homo sapiens), sequence (P16473 whole entry, looked up): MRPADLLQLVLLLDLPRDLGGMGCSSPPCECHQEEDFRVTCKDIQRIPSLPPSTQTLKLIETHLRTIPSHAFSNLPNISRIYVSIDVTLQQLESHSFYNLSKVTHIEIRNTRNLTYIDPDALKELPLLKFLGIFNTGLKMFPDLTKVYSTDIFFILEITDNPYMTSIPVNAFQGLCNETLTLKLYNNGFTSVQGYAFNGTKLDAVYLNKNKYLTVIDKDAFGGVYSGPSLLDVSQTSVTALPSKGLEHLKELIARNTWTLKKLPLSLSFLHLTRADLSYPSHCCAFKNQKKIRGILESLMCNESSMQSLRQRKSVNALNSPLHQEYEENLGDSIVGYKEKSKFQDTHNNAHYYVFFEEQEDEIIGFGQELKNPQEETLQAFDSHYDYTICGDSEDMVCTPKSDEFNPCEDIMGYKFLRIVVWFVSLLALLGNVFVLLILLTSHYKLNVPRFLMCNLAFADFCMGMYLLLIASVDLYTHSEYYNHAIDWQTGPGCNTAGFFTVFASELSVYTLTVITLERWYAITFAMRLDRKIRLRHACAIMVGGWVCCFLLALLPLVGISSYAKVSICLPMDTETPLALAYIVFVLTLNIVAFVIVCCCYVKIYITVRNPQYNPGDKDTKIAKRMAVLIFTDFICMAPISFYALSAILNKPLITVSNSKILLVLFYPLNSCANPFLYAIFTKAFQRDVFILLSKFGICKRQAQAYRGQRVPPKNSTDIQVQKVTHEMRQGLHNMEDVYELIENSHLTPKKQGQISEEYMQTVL

As for `C=CC(=O)OCC(CO)(COCC(COC(=O)C=C)(COC(=O)C=C)COC(=O)C=C)COC(=O)C=C`, the Potency was 6.78 µM (active) in [1]; 6.04 µM (active) in [2]; 5.38 µM (active) in assay [3]; 3.4 µM (active) in assay [5]; 2.16 µM (active) in assay [6]; 4.31 µM (active) in [7]. Also, the Potency was 27.2 µM (active) in assay [9] and 3.05 µM (active) in assay [10]. In addition, the Potency entry in assay [4] and in assay [8] was “inactive” in each case.
As for `NC(=O)NS(=O)(=O)c1ccc(N)cc1`, the Potency entry in assay [1], in assay [2], in assay [3], in assay [4], in assay [5] and in assay [11] was “inactive” in each case. Also, the Potency entry in [6], in assay [12], in assay [13], in [14], in [7] and in [15] was “inactive” throughout. Further, the Potency entry in [8], in assay [16], in [9] and in [10] was “inactive” throughout.
In the case of `CCCCCCCC[N+](CCCCCCCC)(CCCCCCCC)CCCCCCCC`, the Potency in assay [1] was 9.67 µM (active); in [2] it was 9.67 µM (active); in assay [3], 21.6 µM (active); in assay [5], 21.6 µM (active); in [6], 13.8 µM (active); in [14], 17.9 µM (active). Further, the Potency was 768 nM (active) in assay [18]; 24.5 µM (active) in [7]; 6.15 µM (active) in [15]; 19.5 µM (active) in assay [9]; 7.75 µM (active) in assay [10]. The Potency result in assay [4], in [17] and in assay [8] was “inactive” each time. The activity change, positive = activation in assay [19] was -81.8%.
In the case of `CCCCCCCC[P+](CCCCCCCC)(CCCCCCCC)CCCCCCCC`, the Potency in [1] is 1.92 µM (active); in [2] it was 3.83 µM (active); in assay [3], 10.8 µM (active); in [5], 10.8 µM (active); in assay [6] it was 3.45 µM (active); in assay [14] it was 7.95 µM (active). The Potency in assay [18] was 108 nM (active); in assay [7] it was 13.7 µM (active); in assay [16] it was 10.9 µM (active); in assay [9], 6.87 µM (active); in [10], 4.87 µM (active). Moreover, the Potency result in assay [4], in assay [17], in assay [11] and in [8] was “inactive” throughout. Moreover, the activity change, positive = activation in assay [19] was -78.2%.
With `CCCC(C)c1ccccc1O` (centres undefined), the Potency entry in assay [1], in assay [2], in assay [3], in [4], in [5] and in [12] was “inactive” each time. Also, the Potency result in [13], in assay [7], in assay [15], in [8], in assay [16] and in [10] was “inactive” each time. The Potency was 80 µM (active) in assay [14] and 49 µM (active) in assay [9].
In the case of `Cc1nc(-c2ccc3c(c2)CCN(CCC2CCC(NC(=O)/C=C/c4ccc(F)cc4)CC2)CC3)no1` (centres undefined), the Potency entry in [1], in [2], in assay [3], in assay [4], in [5] and in [6] was “inactive” in each case. In addition, the Potency result in [12], in assay [13], in assay [14], in assay [7], in assay [8] and in [16] was “inactive” throughout.
For the molecule `Fc1ccc([C@@H]2CCNC[C@H]2COc2ccc3c(c2)OCO3)cc1`, the Potency result in assay [1], in [2], in [3], in [4], in assay [5] and in assay [6] was “inactive” throughout. The Potency result in assay [12], in assay [13], in assay [14], in assay [8] and in assay [10] was “inactive” throughout.
